In PubChem BioAssay AID1565 (Sanford-Burnham Center for Chemical Genomics, 2009):
Screen size: about 290,000 compounds; about 3,200 (1.1%) were called active. Cut-off read from the data, not from the text of the source: active = inhibition above about 60%; inactive = the rest. The entries come from a sample that favours actives as a whole.

Target: Phosphoethanolamine/phosphocholine phosphatase (Homo sapiens) (UniProt Q8TCT1)
Assay: PubChem AID 1565
Conditions: recombinant PHOSPHO1, absorbance phosphatase assay; at 13.3 µM; hits give high values

Phosphoethanolamine/phosphocholine phosphatase (Homo sapiens), sequence (Q8TCT1 whole entry, looked up): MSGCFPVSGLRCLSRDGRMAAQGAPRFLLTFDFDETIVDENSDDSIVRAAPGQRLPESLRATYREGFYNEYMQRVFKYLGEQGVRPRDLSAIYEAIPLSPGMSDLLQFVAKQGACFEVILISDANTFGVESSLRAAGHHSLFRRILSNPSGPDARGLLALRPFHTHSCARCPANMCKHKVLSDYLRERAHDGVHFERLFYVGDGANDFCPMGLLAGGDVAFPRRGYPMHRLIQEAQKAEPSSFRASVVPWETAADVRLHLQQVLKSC

inhibition, active:
C=CCn1c(-c2ccc3[nH]c(C)c(C)c3c2)n[nH]c1=S 98.8%
O=C(NCc1ccc(Cl)cc1)c1cc2c(nc3sccn32)s1 66.1%
Cc1ccc(OCC(=O)N/N=C\c2ccco2)c(C)c1 61.1%
O=C(NNC(=S)Nc1ccc(F)cc1)[C@H]1C[C@@H]1c1ccccc1 76.8%
COc1ccc2[nH]c(=O)c(-c3noc(-c4ccc(F)cc4)n3)cc2c1 80.2%

inhibition, inactive:
Cc1ccc(NC(=O)CSc2nnc(-c3cnccn3)n2Cc2ccco2)cc1C -3.2%
Cc1cc(=O)[nH]c(SCC(N)=O)c1C#N -7.4%
NS(=O)(=O)c1ccc(CCNC(=O)Nc2ccc(Cl)cc2)cc1 14.1%
CSc1ncccc1C(=O)NCc1ccccc1Cl 44.9%
CCOc1ccc(S(=O)(=O)Nc2ccc(S(=O)(=O)Nc3cc(OC)ccc3OC)cc2)cc1 -2.6%
O=C(CSc1nnc2c(n1)[nH]c1ccccc12)NC1CCCCC1 3.6%
Cc1sc2ncn(CC(=O)NCCCC(=O)N3CCN(c4ccccc4F)CC3)c(=O)c2c1C 2.2%
S=C(NCCc1ccccc1)Nc1ccccc1 22.6%
O=C(O)c1cccc(N2C(=O)Nc3ccccc3N2O)c1 8.3%
Cc1nonc1NC(=O)c1oc2ccccc2c1C 24%
COc1ccc(/C=N/NC(=O)C2CC2)c(OC)c1OC 21.2%
Cc1nn(CCCC(=O)NCc2ccccc2Cl)c(=O)c2nccn12 35.7%
CCOc1cc(C(=S)N2CCOCC2)ccc1OS(=O)(=O)c1ccc(Br)cc1 8.5%
COc1ccccc1C(=O)Nc1ccnn1C1CCN(Cc2cnn(C)c2)CC1 38.1%
CCCc1nn2c(=O)cc(CSCC(=O)Nc3cccc(C)c3)nc2s1 24%
Brc1ccc(-c2nnc(-c3ccccc3)o2)o1 -10.5%
O=C(Cc1ccccc1)NNS(=O)(=O)c1ccc([N+](=O)[O-])cc1 6.7%
COC(=O)c1ccc(NC(=O)CSc2nnc(-c3ccncc3)n2C)cc1 -5.5%
CN1CCN(/N=C/c2ccc(-c3ccc([N+](=O)[O-])cc3)o2)CC1 17.9%
CCCC(=O)N1CCN(c2nnc(-c3ccc(C)cc3)c3ccccc23)CC1 30.8%
Cc1cc(C)nc(NC(=O)C(C)N2C(=O)c3ccccc3C2=O)n1 (stereo unspecified) -12.8%
